{"source": "PubChem BioAssay (Tox21)", "note": "Results filed as inconclusive are left out. A call without a number means that no potency is given here. Calls of active or inactive are those of the source. Calls follow the shape of the dose curve; as a rule, active = well fitted activation curve with a large enough effect in the repeat runs; inconclusive = weak or mixed curves; inactive = flat fitted curve, though single readings scatter.", "data": [{"test": "A CellTox Green Cytotoxicity Assay to monitor cytotoxicity in HepG2 cells - 40 hour (AID 1224879); also: nearly all actives have a fitted effect of over 40% in size", "conditions": "CellTox Green fluorescence; series mostly up to 76.8 µM", "text": "National Center for Advancing Translational Sciences [NCATS]\nNIH Chemical Genomics Center [NCGC]\nU.S. Environmental Protection Agency [EPA]\nNational Institutes of Environmental Health Sciences [NIEHS]\nNational Toxicology Program [NTP]\nCell-based models are critical for drug discovery. Determining the natural cytotoxic effects resulting from test compounds is an essential research activity. A CellTox Green Cytotoxicity Assay to monitor cytotoxicity in real time of continues cell culture during 40 hours of the compound treatment was used to screen Tox21 10K library compounds in HepG2 cells. CellTox Green Cytotoxicity Assay is a nonlytic, homogeneous, biofluorescent method to measure cytotoxicity in cell culture after experimental manipulation. The assay system uses a proprietary asymmetric cyanine dye that is excluded from viable cells but preferentially stains the dead cell's DNA. […] Viable cells produce no appreciable increases in fluorescence. Therefore, the fluorescence signal produced by the binding interaction with dead cell DNA is proportional to cytotoxicity.\nThe mixture of HepG2 cell suspension and reagents were dispensed at 600cells/6 ul/well in 1536-well tissue culture treated black solid bottom plates using a Multidrop dispenser. After the assay plates were incubated at a 37 C/5% CO2 incubator for 5 hours, 23 nL of compounds dissolved in DMSO, positive and negative controls was transferred to the assay plate by a pintool work station. The plates were incubated at 37 C for 40 hours. The fluorescence intensity were measured at 0h, 8h, 16h, 24h, 32h and 40h time points using ViewLux plate reader during compound treatment.", "values": [{"smiles": "CCOC(=O)OC(C)OC1=C(C(=O)Nc2ccccn2)N(C)S(=O)(=O)c2ccccc21", "note": "(stereo not given)", "Potency": "inactive"}, {"smiles": "CC(C)NNC(=O)c1ccncc1", "Potency": "inactive"}, {"smiles": "Cc1cc(C)c(N=Nc2c(O)c(S(=O)(=O)O)cc3cc(S(=O)(=O)O)ccc23)cc1C", "cytotoxicity increase": "-2.22% [at 6.97 µM] (inactive)"}, {"smiles": "COc1c(N2CCNC(C)C2)c(F)cc2c(=O)c(C(=O)O)cn(C3CC3)c12", "note": "(stereo not given)", "Potency": "inactive"}, {"smiles": "COc1cc2c(cc1OC)-c1cc3ccc(OC)c(OC)c3c[n+]1CC2", "Potency": "inactive"}, {"smiles": "CC(C)C(=O)OC(=O)C(C)C", "Potency": "inactive"}, {"smiles": "CC(C)c1ccc2ncccc2c1", "Potency": "inactive"}, {"smiles": "CC(=O)NC(=O)c1ccccc1O", "Potency": "inactive"}, {"smiles": "C[C@@H]1CCC[C@H](C)N1", "Potency": "inactive"}, {"smiles": "Cc1ccc(C(=O)Nc2ccc(S(=O)(=O)O)c3cc(S(=O)(=O)O)cc(S(=O)(=O)O)c23)cc1NC(=O)c1cccc(NC(=O)Nc2cccc(C(=O)Nc3cc(C(=O)Nc4ccc(S(=O)(=O)O)c5cc(S(=O)(=O)O)cc(S(=O)(=O)O)c45)ccc3C)c2)c1", "Potency": "inactive"}, {"smiles": "O=CN(CCO)CCO", "Potency": "inactive"}, {"smiles": "C=C(C)C(=O)OCCOCCOCCOCCOC(=O)C(=C)C", "Potency": "inactive"}, {"smiles": "COc1cc(C(=O)NCc2ccc(OCCN(C)C)cc2)cc(OC)c1OC", "Potency": "inactive"}, {"smiles": "CC(=O)Nc1ccc(OCC(O)CNC(C)C)cc1", "note": "(stereo not given)", "Potency": "inactive"}, {"smiles": "Clc1cc(Cl)cc(Cl)c1", "Potency": "inactive"}, {"smiles": "Nc1ccncc1N", "Potency": "inactive"}, {"smiles": "Cc1ccc(-c2ncc(Cl)cc2-c2ccc(S(C)(=O)=O)cc2)cn1", "Potency": "inactive"}, {"smiles": "NC(CCC(=O)O)C(=O)O", "note": "(stereo not given)", "Potency": "inactive"}, {"smiles": "CCOC(=O)COC(=O)c1ccccc1C(=O)OCC", "Potency": "inactive"}, {"smiles": "COCCOC[C@H](CC1(C(=O)NC2CCC(C(=O)O)CC2)CCCC1)C(=O)Oc1ccc2c(c1)CCC2", "note": "(stereo not given in full)", "Potency": "inactive"}, {"smiles": "C=CC(C)(CCC=C(C)C)OC(=O)CC", "note": "(stereo not given)", "Potency": "inactive"}, {"smiles": "COc1ccnc(CS(=O)c2nc3cc(OC(F)F)ccc3[nH]2)c1OC", "note": "(stereo not given)", "Potency": "inactive"}, {"smiles": "CCCCCC(=O)OCCc1ccccc1", "Potency": "inactive"}, {"smiles": "CN(C)CCN(C)CCN(C)C", "Potency": "inactive"}, {"smiles": "CCOc1ccc2nc(S(N)(=O)=O)sc2c1", "Potency": "inactive"}, {"smiles": "CC(C)(C)C(=O)Oc1ccc(S(=O)(=O)Nc2ccccc2C(=O)NCC(=O)O)cc1", "Potency": "inactive"}, {"smiles": "CCCCCC(C)N", "note": "(stereo not given)", "Potency": "inactive"}, {"smiles": "N[C@@H](CCC(=O)O)C(=O)O", "Potency": "inactive"}, {"smiles": "CCN1CCOCC1", "Potency": "inactive"}, {"smiles": "CN(C)CCCN(C)CCCN(C)C", "Potency": "inactive"}, {"smiles": "CCCCOC(=O)CCC(C)=O", "Potency": "inactive"}, {"smiles": "CC[C@H]1OC(=O)[C@H](C)[C@@H](O[C@H]2C[C@@](C)(OC)[C@@H](O)[C@H](C)O2)[C@H](C)[C@@H](O[C@@H]2O[C@H](C)C[C@H](N(C)C)[C@H]2O)[C@](C)(OC)C[C@@H](C)C(=O)[C@H](C)[C@@H](O)[C@]1(C)O", "Potency": "inactive"}, {"smiles": "Nc1ccn([C@@H]2O[C@H](CO)[C@@H](O)C2(F)F)c(=O)n1", "Potency": "inactive"}, {"smiles": "COc1cccc(OC)c1C(=O)N[C@@H]1C(=O)N2[C@@H]1SC(C)(C)[C@@H]2C(=O)O", "Potency": "inactive"}, {"smiles": "Cc1nc2ccc(CN(C)c3ccc(C(=O)N[C@@H](CCC(=O)O)C(=O)O)s3)cc2c(=O)[nH]1", "Potency": "inactive"}, {"smiles": "CC(=O)C1CCCCC1=O", "note": "(stereo not given)", "Potency": "inactive"}, {"smiles": "NCCCC[C@H](N[C@@H](CCc1ccccc1)C(=O)O)C(=O)N1CCC[C@H]1C(=O)O", "Potency": "inactive"}, {"smiles": "CN(C)C(=O)Oc1ccc[n+](C)c1", "Potency": "inactive"}, {"smiles": "Cc1ncc(COP(=O)(O)O)c(C=O)c1O", "Potency": "inactive"}, {"smiles": "CN(C)CCCCCCN(C)C", "Potency": "inactive"}]}]}
